This is part of a sample that, as a whole, favours compounds with a hit. Of some 79,000 tested, about 15% had one in any assay. A number with no mark means an inactive call. Calls of active or inactive are those of the source. Cut-off read from the data, not from the text of the source: active = growth inhibition above about 70%; inactive = the rest.

This passage reports growth inhibition results from PubChem BioAssay (NCI).

Experiment [1] can be described thus: NCI Yeast Anticancer Drug Screen. Data for the rad50 strain (AID 155).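 Note: 0% = growth of vehicle-only cultures of the same strain.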 The settings on record: S. cerevisiae rad50 strain growth inhibition, stronger effect = higher value. The procedure, abridged:
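Inhibition values express reduced yeast growth in compound-treated cultures relative to vehicle-treated controls.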

The nature of experiment [2]: NCI Yeast Anticancer Drug Screen. Data for the mec2-1 strain (AID 157). The settings on record: S. cerevisiae mec2-1 strain, stronger effect = higher value. The procedure, abridged: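 Yeast mec2-1 mutant treated with compound. Readout: growth inhibition vs vehicle controls.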
Experiment [3] in a line: NCI Yeast Anticancer Drug Screen. Data for the sgs1 mgt1 strain (AID 161).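 Note: 0% = growth of cultures given vehicle only.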 As to conditions: S. cerevisiae sgs1 mgt1 strain, stronger effect = higher value. The procedure, abridged:
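Test agents were incubated with a DNA-repair-mutant yeast strain. Growth was then read and compared against vehicle-treated controls.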

A short description of experiment [4]: NCI Yeast Anticancer Drug Screen. Data for the cln2 rad14 strain (AID 165).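 Note: 0% = growth equal to vehicle treated cultures.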 The settings on record: S. cerevisiae cln2 rad14 strain, stronger effect = higher value. The procedure, abridged: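 cln2 rad14 yeast strain; compound exposure; growth inhibition read vs vehicle controls.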
The nature of experiment [5]: NCI Yeast Anticancer Drug Screen. Data for the bub3 strain (AID 167). The settings on record: S. cerevisiae bub3 mutant strain, stronger effect = higher value. A digest of the protocol:
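Steps: expose the mutant yeast strain to compound; grow alongside vehicle-treated cultures; measure growth; express inhibition against the vehicle cultures.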

Experiment [6] is described as follows: NCI Yeast Anticancer Drug Screen. Data for the mlh1 rad18 strain (AID 175). The settings on record: S. cerevisiae mlh1 rad18 strain growth inhibition, stronger effect = higher value. A digest of the protocol:
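Yeast w/ defined DNA-repair lesions; compound exposure; growth vs vehicle controls → % inhibition.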

Setting [7] is: at 5.0 µM (retest, dose inferred, filed as 0.5).
Where [8] appears, read: at 50.0 µM (retest, dose inferred, filed as 5.0).

Turning to `COC1=CC(=O)c2c(O)c3c(c(O)c2C1=O)C=C(C)OC3O` (centres undefined), the growth inhibition was -3% in experiment [1] (setting [7]); 34% in experiment [1] (setting [8]); 85.5% (active) in experiment [1] (at 50.0 µM); -2% in experiment [2] (setting [7]); 31% in experiment [2] (setting [8]); 88% (active) in experiment [2] (at 50.0 µM). The growth inhibition was -27% in experiment [3] (setting [7]); 22% in experiment [3] (setting [8]); 89% (active) in experiment [3] (at 50.0 µM); 7% in experiment [4] (setting [7]); 20% in experiment [4] (setting [8]); 47.1% in experiment [4] (at 50.0 µM). In addition, the growth inhibition is -4% in experiment [5] (setting [7]); 44% in experiment [5] (setting [8]); 85.8% (active) in experiment [5] (at 50.0 µM); -9% in experiment [6] (setting [7]); 52% in experiment [6] (setting [8]); 89.3% (active) in experiment [6] (at 50.0 µM).

In the case of `COc1ccc(C(=O)Nc2ccccc2OC)cc1`, the growth inhibition was 5% in experiment [1] (setting [7]); 8% in experiment [1] (setting [8]); 3.45% in experiment [1] (at 50.0 µM); -13% in experiment [2] (setting [7]); -29% in experiment [2] (setting [8]); 12.2% in experiment [2] (at 50.0 µM). Further, the growth inhibition in experiment [3] (setting [7]) is 4%; in experiment [3] (setting [8]), 10%; in experiment [3] (at 50.0 µM), 15.1%; in experiment [4] (setting [7]) it was 6%; in experiment [4] (setting [8]) it was 17%; in experiment [4] (at 50.0 µM), 19.1%. Further, the growth inhibition was 6% in experiment [5] (setting [7]); 20% in experiment [5] (setting [8]); 10.7% in experiment [5] (at 50.0 µM); 18% in experiment [6] (setting [7]); 23% in experiment [6] (setting [8]); 9.5% in experiment [6] (at 50.0 µM).

Regarding `C=CCOc1ccc(-c2ccccc2)cc1C(=O)NC`, the growth inhibition was -9% in experiment [1] (setting [7]); -5% in experiment [1] (setting [8]); 1.25% in experiment [1] (at 50.0 µM); 2% in experiment [2] (setting [7]); -6% in experiment [2] (setting [8]); 6.3% in experiment [2] (at 50.0 µM). Also, the growth inhibition in experiment [3] (setting [7]) is -2%; in experiment [3] (setting [8]), 20%; in experiment [3] (at 50.0 µM) it was 5.1%; in experiment [4] (setting [7]), -42%; in experiment [4] (setting [8]), -5%; in experiment [4] (at 50.0 µM) it was 8.95%. For the same compound, the growth inhibition was -3% in experiment [5] (setting [7]); 8% in experiment [5] (setting [8]); 42.9% in experiment [5] (at 50.0 µM); -3% in experiment [6] (setting [7]); 20% in experiment [6] (setting [8]); 22.1% in experiment [6] (at 50.0 µM).

For the compound `Clc1ccnc2c1ccc1c(Cl)ccnc12`, the growth inhibition in experiment [1] (setting [7]) was 8%; in experiment [1] (setting [8]), 53%; in experiment [1] (at 50.0 µM) it was 43.6%; in experiment [2] (setting [7]), -17%; in experiment [2] (setting [8]), 2%; in experiment [2] (at 50.0 µM), 26.4%. Also, the growth inhibition in experiment [3] (setting [7]) is 1%; in experiment [3] (setting [8]) it was 12%; in experiment [3] (at 50.0 µM), 20.7%; in experiment [4] (setting [7]), 5%; in experiment [4] (setting [8]), -10%; in experiment [4] (at 50.0 µM) it was 13.9%. The growth inhibition in experiment [5] (setting [7]) is -74%; in experiment [5] (setting [8]) it was 10%; in experiment [5] (at 50.0 µM), 40.6%.

As to `O=C(/C=C/c1ccccc1)c1ccc(NCc2nc3ccccc3[nH]2)cc1`, the growth inhibition in experiment [1] (setting [7]) was -28%; in experiment [1] (setting [8]), 74% (active); in experiment [1] (at 50.0 µM) it was 70.7% (active); in experiment [2] (setting [7]), -62%; in experiment [2] (setting [8]), 61%; in experiment [2] (at 50.0 µM), 77% (active). Moreover, the growth inhibition in experiment [3] (setting [7]) was -23%; in experiment [3] (setting [8]), 82% (active); in experiment [3] (at 50.0 µM), 84% (active); in experiment [4] (setting [7]), -20%; in experiment [4] (setting [8]), 80% (active); in experiment [4] (at 50.0 µM), 84.8% (active). The growth inhibition in experiment [5] (setting [7]) was -8%; in experiment [5] (setting [8]), 85% (active); in experiment [5] (at 50.0 µM), 76.7% (active); in experiment [6] (setting [7]), -35%; in experiment [6] (setting [8]) it was 80% (active); in experiment [6] (at 50.0 µM) it was 68.8%.

With `COc1ccc2c(c1)CC[C@@H]1C2CC[C@]2(C)OC(=O)CCC12` (some centres undefined), the growth inhibition in experiment [1] (setting [7]) is -23%; in experiment [1] (setting [8]), 98% (active); in experiment [1] (at 50.0 µM) it was 73.1% (active); in experiment [2] (setting [7]), -5%; in experiment [2] (setting [8]) it was 89% (active); in experiment [2] (at 50.0 µM), 66.8%. In addition, the growth inhibition was -15% in experiment [3] (setting [7]); 93% (active) in experiment [3] (setting [8]); 77.1% (active) in experiment [3] (at 50.0 µM); -4% in experiment [4] (setting [7]); 92% (active) in experiment [4] (setting [8]); 67.3% in experiment [4] (at 50.0 µM). The growth inhibition was -31% in experiment [5] (setting [7]), 97% (active) in experiment [5] (setting [8]) and 72.7% (active) in experiment [5] (at 50.0 µM).

On to `CC(=O)/C(=C\c1ccc(N(C)C)cc1)C(C)=[N+](C)C(=O)c1c(/[N+](C)=C(C)\C(=C\c2ccc(N(C)C)cc2)C(C)=O)ncn1C`, for which the growth inhibition in experiment [1] (setting [7]) was 31%; in experiment [1] (setting [8]), 47%; in experiment [1] (at 50.0 µM), 87.7% (active); in experiment [2] (setting [7]) it was 14%; in experiment [2] (setting [8]), 70% (active); in experiment [2] (at 50.0 µM), 7.45%. In addition, the growth inhibition is 47% in experiment [3] (setting [7]); 66% in experiment [3] (setting [8]); 77.3% (active) in experiment [3] (at 50.0 µM); -5% in experiment [4] (setting [7]); 43% in experiment [4] (setting [8]); 24.7% in experiment [4] (at 50.0 µM). Further, the growth inhibition in experiment [5] (setting [7]) was 10%; in experiment [5] (setting [8]) it was 43%; in experiment [5] (at 50.0 µM) it was 43.4%; in experiment [6] (setting [7]), 49%; in experiment [6] (setting [8]), 53%; in experiment [6] (at 50.0 µM), 85% (active).

For the compound `Cc1ccc(N2C(=O)C(C)SC2=S)cc1Cl` (centres undefined), the growth inhibition in experiment [1] (setting [7]) was 2%; in experiment [1] (setting [8]) it was -4%; in experiment [1] (at 50.0 µM) it was 86.2% (active); in experiment [2] (setting [7]), -1%; in experiment [2] (setting [8]), -1%; in experiment [2] (at 50.0 µM), 51.9%. In addition, the growth inhibition in experiment [3] (setting [7]) was 1%; in experiment [3] (setting [8]) it was -25%; in experiment [3] (at 50.0 µM), 94.7% (active); in experiment [4] (setting [7]) it was -2%; in experiment [4] (setting [8]) it was -2%; in experiment [4] (at 50.0 µM), 13.7%. Besides, the growth inhibition in experiment [5] (setting [7]) was -4%; in experiment [5] (setting [8]) it was 1%; in experiment [5] (at 50.0 µM) it was 48%; in experiment [6] (setting [7]) it was -5%; in experiment [6] (setting [8]) it was 1%; in experiment [6] (at 50.0 µM) it was 93.5% (active).

Regarding `COC12C(COC(N)=O)C3=C(C(=O)C(C)=C(N)C3=O)N1CC1C2N1C(=O)c1ccc(Cl)c(Cl)c1` (centres undefined), the growth inhibition is 32% in experiment [1] (setting [7]); 93% (active) in experiment [1] (setting [8]); 82.2% (active) in experiment [1] (at 50.0 µM); 29% in experiment [2] (setting [7]); 96% (active) in experiment [2] (setting [8]); 85.3% (active) in experiment [2] (at 50.0 µM). For the same compound, the growth inhibition in experiment [3] (setting [7]) is 12%; in experiment [3] (setting [8]) it was 95% (active); in experiment [3] (at 50.0 µM) it was 89.2% (active); in experiment [4] (setting [7]), 11%; in experiment [4] (setting [8]), 94% (active); in experiment [4] (at 50.0 µM), 80.5% (active). The growth inhibition was 22% in experiment [5] (setting [7]); 95% (active) in experiment [5] (setting [8]); 83.8% (active) in experiment [5] (at 50.0 µM); 37% in experiment [6] (setting [7]); 95% (active) in experiment [6] (setting [8]); 88% (active) in experiment [6] (at 50.0 µM).

For `Fc1ccc(CN2COc3c(ccc4cccnc34)C2)cc1`, the growth inhibition in experiment [1] (setting [7]) is -5%; in experiment [1] (setting [8]), 32%; in experiment [1] (at 50.0 µM), 59.4%; in experiment [2] (setting [7]), -2%; in experiment [2] (setting [8]) it was 17%; in experiment [2] (at 50.0 µM) it was 27.1%. Also, the growth inhibition in experiment [3] (setting [7]) was 2%; in experiment [3] (setting [8]), 34%; in experiment [3] (at 50.0 µM), 62.4%; in experiment [4] (setting [7]) it was 3%; in experiment [4] (setting [8]), 70% (active); in experiment [4] (at 50.0 µM), 41.2%. Moreover, the growth inhibition in experiment [5] (setting [7]) was -5%; in experiment [5] (setting [8]) it was 50%; in experiment [5] (at 50.0 µM) it was 77% (active); in experiment [6] (setting [7]) it was -1%; in experiment [6] (setting [8]), 57%; in experiment [6] (at 50.0 µM), 9.45%.
